ELG1 repair inh: blocks ELG1-dependent DNA repair in HEK293T cells; HEK293T ELG1-luciferase reporter, luminescence, 16 h; DNA damage induced by 5-fluorouridine; Potency, µM (top dose mostly 46.1 µM), without a hit: at the highest dose activity change, negative = inhibition, actives largely listed as inhibitors; 330,000 compounds, 2.3% hits; AID 504467; also: % is scaled to controls: 0 for no effect and ±100 for the full control effect; nearly all actives have a fitted effect of over 55% in size
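Overnight (16 hr) co-exposure of 2,000 cells/well to 5-fluorouridine and compound at 37 °C preceded detection. Luciferase was quantified via ONE-Glo luminescence; loss of signal denotes inhibition.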
mIDH1 inhibitor: human IDH1 R132H inhibition; IDH1-R132H enzyme, NADPH consumption, diaphorase/resazurin fluorescence; Potency, µM (titrated, usually from 76.6 µM), inactives show at the highest dose activity change, negative = inhibition, most hits filed as inhibitors; 390,000 compounds, 0.093% hits; AID 602179; also: % is scaled to controls: 0 for no effect and ±100 for the full control effect; nearly all actives have a fitted effect of over 65% in size
Target sequence (O75874 whole entry R132H, stated change not applied): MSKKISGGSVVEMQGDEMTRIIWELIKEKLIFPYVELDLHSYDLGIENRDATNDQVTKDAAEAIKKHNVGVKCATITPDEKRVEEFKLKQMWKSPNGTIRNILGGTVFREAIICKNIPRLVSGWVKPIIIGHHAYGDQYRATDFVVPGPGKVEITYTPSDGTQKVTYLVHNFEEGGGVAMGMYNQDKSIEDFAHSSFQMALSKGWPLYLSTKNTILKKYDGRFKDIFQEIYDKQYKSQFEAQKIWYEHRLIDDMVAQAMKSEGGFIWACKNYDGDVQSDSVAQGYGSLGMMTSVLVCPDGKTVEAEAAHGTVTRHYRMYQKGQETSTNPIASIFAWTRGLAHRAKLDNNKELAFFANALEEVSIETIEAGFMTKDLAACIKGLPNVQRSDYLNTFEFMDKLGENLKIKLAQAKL
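IDH1-R132H (0.5 ug/mL dispensed) in pH 7.5 Tris buffer was preincubated 30 min with compound, then given a substrate mix of 0.016 mM NADPH and 2 mM alpha-KG for 80 min at room temperature; remaining NADPH was read by diaphorase/resazurin fluorescence.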
Nrf2 activator: Nrf2 pathway activation; AREc32 ARE-luciferase reporter (MCF7-derived line), luminescence, 24 h; 410,000 compounds, 0.31% hits; Potency, µM (titrated, usually from 46.1 µM), for the others: top-dose activation, most hits filed as activators; also: % of control where 0% means no effect; nearly all actives have a fitted effect of over 65% in size
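Reporter line AREc32 (ARE-Fluc), seeded overnight in OPTI-MEM with 5% FBS; compound pin-transferred, 24 hr at 37 deg C, 5% CO2; luminescent read-out.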
Nrf2 inh: inhibitors of Nrf2 signaling; 360,000 compounds, 2.1% hits; A549 ARE-Fluc reporter, luciferase luminescence, 18-24 h; Potency, µM (top dose mostly 46 µM), without a hit: at the highest dose activity change, negative = inhibition, hits mostly inhibitors; also: % is scaled to controls: 0 for no effect and ±100 for the full control effect; nearly all actives have a fitted effect of over 60% in size
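Quantitative HTS in A549 cells stably bearing an antioxidant response element-firefly luciferase construct. Inhibition of Nrf2-driven transcription was scored by luminescence after 18-24 h of compound exposure at 37 °C.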
A549 tox: A549 cytotoxicity, counter-screen for Nrf2 inhibitors. 390,000 compounds, 0.16% hits. Potency, µM (doses to about 46 µM), inactives show at the top dose activity change, negative = cytotoxicity, most hits filed as inhibitors. A549 ARE-Fluc cells, CellTiter-Fluor viability, 18-24 h; also: % is scaled to controls: 0 for no effect and ±100 for the full control effect
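Cytotoxicity counterscreen: CellTiter-Fluor fluorescence was measured in A549 ARE_Fluc cells after 18-24 h of compound exposure in a concentration series. The subsequent BugLite luminescent read reports ARE-luciferase activity.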
Active calls of the source: *. Shown are actives, neighbours in structure and some others; about 3.8% of the full set was active somewhere. Calls follow the shape of the dose curve; as a rule, active = well fitted curve in the direction sought with a large enough effect; inconclusive = small, poorly fitted or top-dose-only effect, or another doubt; inactive = no such curve, though single readings can be large; an effect the other way counts as inactive or inconclusive. Potency is read from the fitted curve at half-maximal effect.

O=C(Cn1cnc2onc(-c3ccc(F)cc3)c2c1=O)N1CCN(c2ccc(F)cc2)CC1 was read as mIDH1 inhibitor -9%, Nrf2 activator 1%, Nrf2 inh inconclusive and A549 tox -3%.
Cc1cccc(Cn2nnc3c2C(=O)c2ccccc2C3=O)c1 was read as ELG1 repair inh inconclusive, mIDH1 inhibitor 1%, Nrf2 activator 0%, Nrf2 inh 21µM* and A549 tox inconclusive.
For CCOc1ccc(-n2cc(C(=O)Nc3ccccc3OCC)c3cc(OC)c(OC)cc3c2=O)cc1 the results were mIDH1 inhibitor 8%, Nrf2 activator 0%, Nrf2 inh inconclusive and A549 tox 13%.
CN1C(=O)/C(=C/c2ccccc2Cl)Sc2ccc(C(=O)N3CCCC3)cc21 was read as ELG1 repair inh inconclusive, mIDH1 inhibitor 3%, Nrf2 activator 10%, Nrf2 inh 3% and A549 tox 1%.
Screening Cc1cccc(Cn2c(SCc3ccc(C(=O)NC4CCCC4)cc3)nc3ccncc32)c1 returned mIDH1 inhibitor -5%, Nrf2 activator 1%, Nrf2 inh 21µM* and A549 tox -6%.
CC(C)(C)c1nnc(NC(=O)C2CCN(C(=O)c3ccccc3)CC2)s1 was read as Nrf2 inh -29% and A549 tox -1%.
COc1cc(OC)cc(C(=O)N[C@H](C(=O)Nc2nc(-c3ccc(OC)c(OC)c3)cs2)C(C)C)c1 was read as ELG1 repair inh 21µM*, mIDH1 inhibitor 2%, Nrf2 activator 4%, Nrf2 inh 7.3µM* and A549 tox -3%.
COc1ccc(N2CCN(S(=O)(=O)c3ccc(C4CCCCC4)cc3)CC2)cc1 was read as mIDH1 inhibitor -3%, Nrf2 activator 0%, Nrf2 inh 11% and A549 tox 2%.
`O=C(c1ccc(N2CCN(C(=O)c3cccc(F)c3)CC2)cc1)c1cccc(F)c1` gave ELG1 repair inh inconclusive, mIDH1 inhibitor 0%, Nrf2 activator 0%, Nrf2 inh inconclusive and A549 tox inconclusive.
`CCCCn1c(SCc2nnc(-c3ccccc3)o2)nc2c1c(=O)n(C)c(=O)n2C` gave ELG1 repair inh 6%, mIDH1 inhibitor 3%, Nrf2 activator 2%, Nrf2 inh 10µM* and A549 tox -14%.
`CCCN(CC(=O)Nc1ccccc1C)C(=O)c1ccc(N2CCCC(C)C2)c([N+](=O)[O-])c1` (stereo not drawn) gave mIDH1 inhibitor 6%, Nrf2 activator 2%, Nrf2 inh -19% and A549 tox -10%.
Screening CCOc1ncccc1-c1nc(-c2cccs2)no1 returned ELG1 repair inh inconclusive, mIDH1 inhibitor 4%, Nrf2 activator 10µM*, Nrf2 inh inconclusive and A549 tox 14%.
For CC(C)Cn1c(N)c(C(=O)COC(=O)c2cccc(F)c2)c(=O)n(C)c1=O the results were ELG1 repair inh inconclusive, mIDH1 inhibitor 1%, Nrf2 activator 3%, Nrf2 inh -12% and A549 tox 7%.
Screening C=C(C(=O)c1ccccc1)C(CC(=O)c1ccccc1)c1ccccc1 (stereo not drawn) returned ELG1 repair inh 13µM*, mIDH1 inhibitor 2%, Nrf2 activator 4%, Nrf2 inh 23µM* and A549 tox inconclusive.
For CC1=CC(C)C(/C=N/N=C(N)N)C(C)C1 (stereo not drawn) the results were ELG1 repair inh 5.8µM*, mIDH1 inhibitor 1%, Nrf2 activator 3%, Nrf2 inh 4% and A549 tox 3%.
For CCOc1cc(/C=N/Nc2nc(N3CCCC3)nc(N3CCCC3)n2)ccc1O the results were ELG1 repair inh 12µM*, mIDH1 inhibitor 3%, Nrf2 activator 2%, Nrf2 inh -13% and A549 tox 0%.
COC(=O)c1ccc2nc(-c3ccc(C)cc3)c(Cc3cccc(Cl)c3)n2c1 was read as Nrf2 activator 20%.

Source: PubChem (National Center for Advancing Translational Sciences (NCATS))
